In PubChem BioAssay (Tox21):
Records with an inconclusive call do not appear. Active and inactive are the calls of the source. Calls follow the shape of the full dose curve.

How the values were obtained:
[1] = molecular target: Acetylcholinesterase (Homo sapiens) (UniProt P22303); assay: Acetylcholinesterase (AChE) small molecule antagonists: colormetric cell-based qHTS assay (AID 1347395); details: SH-SY5Y cells AChE activity, colorimetric (Ellman); series mostly up to 115 µM; also: nearly all actives have a fitted effect of over 30% in size
In short: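 SH-SY5Y cells, plated overnight at 37 C, were exposed to compounds for 30 min at 37 C and 5% CO2. Acetylthiocholine plus DTNB was then added, and thiocholine from endogenous AChE was quantified colorimetrically after 90 min at 37 C.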

[2] = molecular target: Acetylcholinesterase (Homo sapiens) (UniProt P22303); assay: Acetylcholinesterase (AChE) small molecule antagonists: enzyme-based qHTS assay (AID 1347397); details: Potency: AChE enzyme activity inhibition; outcome: AChE enzyme activity inhibition; series mostly up to 115 µM; also: nearly all actives have a fitted effect of over 55% in size
In short: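 Absorbance-based detection of thiocholine with DTNB served as the read-out. Recombinant human AChE was exposed to compound for 30 min at RT before a 10 min RT incubation with acetylthiocholine.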

[3] = molecular target: Acetylcholinesterase (Homo sapiens) (UniProt P22303); assay: Acetylcholinesterase (AChE) small molecule antagonists: fluorescence cell-based qHTS assay (AID 1347398); details: SH-SY5Y cells; Potency: AChE activity; outcome: AChE activity; series mostly up to 115 µM; also: nearly all actives have a fitted effect of over 50% in size
In short: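 Fluorimetric cell-based assay: intact SH-SY5Y cells, 30 min compound preincubation at 37 C, acetylthiocholine substrate with thiol probe Thiolite Green, 40 min RT development, fluorescence 490/520 nm.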

[4] = molecular target: Acetylcholinesterase (Homo sapiens) (UniProt P22303); assay: Acetylcholinesterase (AChE) small molecule antagonists: enzyme-based qHTS assay with human liver microsomes (AID 1347399); details: Potency: qHTS inhibition; outcome: qHTS inhibition; series mostly up to 115 µM; also: nearly all actives have a fitted effect of over 60% in size
In short: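 Recombinant human AChE (50 mU/mL in the enzyme mix) and human liver microsomes (0.25 mg/mL final) were preincubated with compound and NADPH (0.25 mg/mL final) for 30 min at 37 C. Acetylthiocholine/DTNB was then added; thiocholine was read colorimetrically after 10 min at room temperature.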
% is scaled to controls: 0 for no effect and ±100 for the full control effect.

Chain of Acetylcholinesterase (Homo sapiens) (P22303 whole entry, looked up): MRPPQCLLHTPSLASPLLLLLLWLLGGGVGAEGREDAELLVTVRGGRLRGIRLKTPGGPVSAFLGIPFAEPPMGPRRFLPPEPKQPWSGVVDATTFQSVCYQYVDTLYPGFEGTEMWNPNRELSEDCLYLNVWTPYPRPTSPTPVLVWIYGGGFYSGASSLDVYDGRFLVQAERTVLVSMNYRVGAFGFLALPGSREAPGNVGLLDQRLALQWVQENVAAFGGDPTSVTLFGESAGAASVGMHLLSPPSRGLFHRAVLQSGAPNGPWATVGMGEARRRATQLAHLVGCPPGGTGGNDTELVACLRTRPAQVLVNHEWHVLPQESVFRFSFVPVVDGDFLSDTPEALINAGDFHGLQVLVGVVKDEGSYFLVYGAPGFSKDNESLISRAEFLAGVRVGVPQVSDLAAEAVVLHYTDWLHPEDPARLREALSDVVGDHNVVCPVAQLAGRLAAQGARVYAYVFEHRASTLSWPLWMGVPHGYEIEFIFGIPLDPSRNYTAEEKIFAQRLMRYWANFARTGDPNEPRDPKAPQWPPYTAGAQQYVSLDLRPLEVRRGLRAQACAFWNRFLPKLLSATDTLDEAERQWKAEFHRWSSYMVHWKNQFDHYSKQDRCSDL

O=C1C=CCCC1
inactive: Potency [1] | Potency [2] | Potency [3] | Potency [4]

Cc1nc(C)c(C)nc1C
inactive: Potency [1] | Potency [2] | Potency [3] | Potency [4]

CC(=O)S[C@H](C(=O)N[C@H]1Cc2ccccc2[C@H]2CCC[C@@H](C(=O)O)N2C1=O)C(C)C
inactive: Potency [1] | Potency [2] | Potency [3] | Potency [4]

CCCCCCCCC(=O)OCC(C)OC(=O)CCCCCCCC (stereo unspecified)
inactive: Potency [1] | Potency [2] | Potency [3] | Potency [4]

CC1=CC=C(C(C)C)CC1
inactive: Potency [1] | Potency [2] | Potency [3] | Potency [4]

NS(=O)(=O)c1cc(C2(O)NC(=O)c3ccccc32)ccc1Cl (stereo unspecified)
inactive: Potency [1] | Potency [2] | Potency [3] | Potency [4]

CCCCN1C=CN(C)C1
inactive: activity, negative = inhibition [1] 0.291% [at 23.6 µM] | activity change, negative = inhibition [2] 1.48% [at 23.6 µM] | activity change, negative = inhibition [3] -2.29% [at 23.8 µM] | activity change, negative = inhibition [4] 0.0718% [at 23.6 µM]

CC(C)Nc1ccc(NC(C)C)c2c1C(=O)c1ccccc1C2=O
inactive: Potency [1] | Potency [2] | Potency [3] | Potency [4]

COC(C)=O
inactive: Potency [1] | Potency [2] | Potency [3] | Potency [4]

N#Cc1cscn1
inactive: Potency [1] | Potency [2] | Potency [3] | Potency [4]

CC(=O)OCC1=C(C(=O)O)N2C(=O)[C@@H](NC(=O)CSc3ccncc3)[C@H]2SC1
inactive: Potency [1] | Potency [2] | Potency [3] | Potency [4]

CC(C)(C)C1CCC(CC2=C(O)c3ccccc3C(=O)C2=O)CC1 (stereo unspecified)
inactive: Potency [1] | Potency [2] | Potency [3] | Potency [4]

Cc1cc(C)c(C=O)c(C)c1
inactive: Potency [1] | Potency [2] | Potency [3] | Potency [4]

CN=C(NC#N)NCCSCc1csc(N=C(N)N)n1
inactive: Potency [1] | Potency [2] | Potency [3] | Potency [4]
